# Assay results as given in PubChem BioAssay AID1159580 (chemical genetic matrix, 2015).
# About 2,000 (36%) of roughly 5,500 compounds were called active. Roughly 18% stayed inconclusive and do not appear here. Some of the results follow. Unmarked numbers belong to inactive results. Cut-off read from the data, not from the text of the source: active = normalized growth mostly below about 0.91 (no sharp cut-off); inconclusive = no clear call, values can overlap the other calls; inactive = mostly above about 0.92.
# Test: chemical genetic growth profiling, strain panel (AID 1159580);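 note: tested at 20 µM; growth read once vehicle control cultures reached saturation at 30 °C; 1 = growth at the plate median or of vehicle wells; lower values mean less growth of the strain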
# Details: growth OD
compound,measurement,setting,value
CC(=O)O[C@H]1C(=O)[C@@]2(C)C([C@H](OC(=O)c3ccccc3)[C@]3(O)C[C@H](OC(=O)[C@H](O)[C@@H](NC(=O)c4ccccc4)c4ccccc4)C(C)=C1C3(C)C)[C@]1(OC(C)=O)CO[C@@H]1C[C@@H]2O (stereo partly specified),normalized growth,"S. cerevisiae deletion strains, locus YJR066W, strain TOR1, stronger effect = lower value",0.943
same,normalized growth,"S. cerevisiae deletion strains, locus YJR075W, strain HOC1, stronger effect = lower value",1.04
same,normalized growth,"S. cerevisiae deletion strains, locus YKL009W, strain mrt4, stronger effect = lower value",0.636 (active)
same,normalized growth,"S. cerevisiae deletion strains, locus YKL068W, stronger effect = lower value",0.781 (active)
same,normalized growth,"S. cerevisiae deletion strains, locus YKL085W, strain MDH1 (second series), stronger effect = lower value",0.884 (active)
same,normalized growth,"S. cerevisiae deletion strains, locus YKL085W, strain MDH1, stronger effect = lower value",0.884 (active)
same,normalized growth,"S. cerevisiae deletion strains, locus YKL160W, strain elf1, stronger effect = lower value",1.01
same,normalized growth,"S. cerevisiae deletion strains, locus YKL190W, strain CNB1, stronger effect = lower value",1.02
same,normalized growth,"S. cerevisiae deletion strains, locus YKR026C, strain gcn3, stronger effect = lower value",0.999
same,normalized growth,"S. cerevisiae deletion strains, locus YKR091W, strain srl3, stronger effect = lower value",1
same,normalized growth,"S. cerevisiae deletion strains, locus YLL001W, strain dnm1, stronger effect = lower value",1.05
same,normalized growth,"S. cerevisiae deletion strains, locus YLL026W, stronger effect = lower value",0.993
same,normalized growth,"S. cerevisiae deletion strains, locus YLL041C, strain sdh2, stronger effect = lower value",0.979
same,normalized growth,"S. cerevisiae deletion strains, locus YLR027C, strain aat2, stronger effect = lower value",0.97
same,normalized growth,"S. cerevisiae deletion strains, locus YLR039C, strain RIC1, stronger effect = lower value",1.06
same,normalized growth,"S. cerevisiae deletion strains, locus YLR058C, strain SHM2, stronger effect = lower value",1.03
same,normalized growth,"S. cerevisiae deletion strains, locus YLR102C, strain apc9, stronger effect = lower value",1.03
same,normalized growth,"S. cerevisiae deletion strains, locus YLR113W, strain HOG1, stronger effect = lower value",0.945
same,normalized growth,"S. cerevisiae deletion strains, locus YLR221C, strain rsa3, stronger effect = lower value",1.03
same,normalized growth,"S. cerevisiae deletion strains, locus YLR258W, strain gsy2, stronger effect = lower value",0.997
same,normalized growth,"S. cerevisiae deletion strains, locus YLR262C, strain YPT6 (second series), stronger effect = lower value",1.02
same,normalized growth,"S. cerevisiae deletion strains, locus YLR262C, strain YPT6, stronger effect = lower value",1.15
same,normalized growth,"S. cerevisiae deletion strains, locus YLR268W, strain sec22, stronger effect = lower value",1.06
same,normalized growth,"S. cerevisiae deletion strains, locus YLR320W, strain mms22, stronger effect = lower value",1.01
same,normalized growth,"S. cerevisiae deletion strains, locus YLR330W, strain CHS5, stronger effect = lower value",1.03
same,normalized growth,"S. cerevisiae deletion strains, locus YLR342W, strain FKS1 (second series), stronger effect = lower value",1.06
same,normalized growth,"S. cerevisiae deletion strains, locus YLR342W, strain FKS1, stronger effect = lower value",1
same,normalized growth,"S. cerevisiae deletion strains, locus YLR357W, strain rsc2, stronger effect = lower value",1
same,normalized growth,"S. cerevisiae deletion strains, locus YLR370C, strain arc18, stronger effect = lower value",1.02
same,normalized growth,"S. cerevisiae deletion strains, locus YLR371W, strain rom2, stronger effect = lower value",1.03
same,normalized growth,"S. cerevisiae deletion strains, locus YLR384C, strain iki3, stronger effect = lower value",0.982
same,normalized growth,"S. cerevisiae deletion strains, locus YLR418C, strain cdc73, stronger effect = lower value",1.25 [resistant] (active)
same,normalized growth,"S. cerevisiae deletion strains, locus YML016C, strain PPZ1, stronger effect = lower value",1.03
same,normalized growth,"S. cerevisiae deletion strains, locus YML032C, strain rad52, stronger effect = lower value",1.05
same,normalized growth,"S. cerevisiae deletion strains, locus YML120C, strain ndi1, stronger effect = lower value",1.02
same,normalized growth,"S. cerevisiae deletion strains, locus YML124C, strain tub3, stronger effect = lower value",1.11 [resistant] (active)
same,normalized growth,"S. cerevisiae deletion strains, locus YMR058W, strain fet3, stronger effect = lower value",0.968
same,normalized growth,"S. cerevisiae deletion strains, locus YMR078C, strain ctf18, stronger effect = lower value",1.1 [resistant] (active)
same,normalized growth,"S. cerevisiae deletion strains, locus YMR125W, strain sto1, stronger effect = lower value",1.01
same,normalized growth,"S. cerevisiae deletion strains, locus YMR129W, stronger effect = lower value",0.987
same,normalized growth,"S. cerevisiae deletion strains, locus YMR205C, strain PFK2, stronger effect = lower value",1.02
same,normalized growth,"S. cerevisiae deletion strains, locus YMR223W, strain ubp8, stronger effect = lower value",1.12 [resistant] (active)
same,normalized growth,"S. cerevisiae deletion strains, locus YMR231W, strain pep5, stronger effect = lower value",0.983
same,normalized growth,"S. cerevisiae deletion strains, locus YMR263W, strain SAP30, stronger effect = lower value",1.06
same,normalized growth,"S. cerevisiae deletion strains, locus YMR307W, strain GAS1, stronger effect = lower value",1.09
same,normalized growth,"S. cerevisiae deletion strains, locus YNL067W, strain RPL9B, stronger effect = lower value",1.02
same,normalized growth,"S. cerevisiae deletion strains, locus YNL071W, strain lat1, stronger effect = lower value",0.972
same,normalized growth,"S. cerevisiae deletion strains, locus YNL128W, strain TEP1, stronger effect = lower value",1.05
same,normalized growth,"S. cerevisiae deletion strains, locus YNL153C, strain GIM3, stronger effect = lower value",1.03
same,normalized growth,"S. cerevisiae deletion strains, locus YNL183C, strain NPR1, stronger effect = lower value",0.952
same,normalized growth,"S. cerevisiae deletion strains, locus YNL209W, strain ssb2, stronger effect = lower value",1.01
same,normalized growth,"S. cerevisiae deletion strains, locus YNL233W, strain BNI4, stronger effect = lower value",1.02
same,normalized growth,"S. cerevisiae deletion strains, locus YNL248C, strain rpa49, stronger effect = lower value",0.783 (active)
same,normalized growth,"S. cerevisiae deletion strains, locus YNL250W, strain rad50, stronger effect = lower value",0.921
same,normalized growth,"S. cerevisiae deletion strains, locus YNL271C, strain bni1, stronger effect = lower value",1
same,normalized growth,"S. cerevisiae deletion strains, locus YNL298W, strain CLA4, stronger effect = lower value",0.941
same,normalized growth,"S. cerevisiae deletion strains, locus YNL307C, strain MCK1, stronger effect = lower value",1.03
same,normalized growth,"S. cerevisiae deletion strains, locus YNL322C, strain KRE1 (second series), stronger effect = lower value",0.986
same,normalized growth,"S. cerevisiae deletion strains, locus YNL322C, strain KRE1, stronger effect = lower value",1.03
same,normalized growth,"S. cerevisiae deletion strains, locus YNR049C, strain mso1, stronger effect = lower value",1
same,normalized growth,"S. cerevisiae deletion strains, locus YNR052C, strain pop2, stronger effect = lower value",1.09 [resistant] (active)
same,normalized growth,"S. cerevisiae deletion strains, locus YOL006C, strain TOP1, stronger effect = lower value",1.01
same,normalized growth,"S. cerevisiae deletion strains, locus YOL012C, strain htz1",2.06
same,normalized growth,"S. cerevisiae deletion strains, locus YOL147C, strain pex11, stronger effect = lower value",1.05
same,normalized growth,"S. cerevisiae deletion strains, locus YOR001W, strain rrp6, stronger effect = lower value",0.902
same,normalized growth,"S. cerevisiae deletion strains, locus YOR061W, strain CKA2, stronger effect = lower value",1.03
same,normalized growth,"S. cerevisiae deletion strains, locus YOR069W, strain VPS5, stronger effect = lower value",1.02
same,normalized growth,"S. cerevisiae deletion strains, locus YOR070C, strain gyp1, stronger effect = lower value",0.995
same,normalized growth,"S. cerevisiae deletion strains, locus YOR080W, strain dia2, stronger effect = lower value",1.01
same,normalized growth,"S. cerevisiae deletion strains, locus YOR083W, strain WHI5, stronger effect = lower value",1.01
same,normalized growth,"S. cerevisiae deletion strains, locus YOR106W, strain vam3, stronger effect = lower value",0.987
same,normalized growth,"S. cerevisiae deletion strains, locus YOR136W, strain idh2, stronger effect = lower value",1.1 [resistant] (active)
same,normalized growth,"S. cerevisiae deletion strains, locus YOR144C, strain elg1, stronger effect = lower value",1.1 [resistant] (active)
same,normalized growth,"S. cerevisiae deletion strains, locus YOR231W, strain MKK1, stronger effect = lower value",0.964
same,normalized growth,"S. cerevisiae deletion strains, locus YOR265W, strain rbl2, stronger effect = lower value",0.999
same,normalized growth,"S. cerevisiae deletion strains, locus YOR270C, strain vph1, stronger effect = lower value",0.866
same,normalized growth,"S. cerevisiae deletion strains, locus YOR290C, strain snf2, stronger effect = lower value",1.02
same,normalized growth,"S. cerevisiae deletion strains, locus YOR316C, strain cot1, stronger effect = lower value",1.06
same,normalized growth,"S. cerevisiae deletion strains, locus YPL051W, strain arl3, stronger effect = lower value",0.987
same,normalized growth,"S. cerevisiae deletion strains, locus YPL055C, strain LGE1, stronger effect = lower value",1.1
same,normalized growth,"S. cerevisiae deletion strains, locus YPL078C, strain atp4, stronger effect = lower value",0.956
same,normalized growth,"S. cerevisiae deletion strains, locus YPL106C, strain sse1, stronger effect = lower value",1.04
same,normalized growth,"S. cerevisiae deletion strains, locus YPL240C, strain hsp82, stronger effect = lower value",0.994
same,normalized growth,"S. cerevisiae deletion strains, locus YPL241C, strain CIN2, stronger effect = lower value",1.04
same,normalized growth,"S. cerevisiae deletion strains, locus YPL256C, strain CLN2, stronger effect = lower value",1.1
same,normalized growth,"S. cerevisiae deletion strains, locus YPR119W, strain clb2, stronger effect = lower value",1.03
same,normalized growth,"S. cerevisiae deletion strains, locus YPR141C, strain kar3, stronger effect = lower value",0.94
same,normalized growth,"S. cerevisiae deletion strains, locus YPR163C, strain tif3, stronger effect = lower value",1.05
same,normalized growth,"S. cerevisiae deletion strains, locus YPR167C, strain met16, stronger effect = lower value",1.08 [resistant] (active)
same,normalized growth,"S. cerevisiae deletion strains, strain wtn01, stronger effect = lower value",1.09
same,normalized growth,"S. cerevisiae strains, strain wild type, stronger effect = lower value",0.995
